First the molecules themselves.
B1: chr4:25747873:25747886:-|3pUTR|ENSG00000091490|msi1_unk|FALSE|overlapping (ssRNA)
RNA: GGGAGUUCUACAGUCCGACGAUCUAGCAGUUAUAAGGCACCUUGAAAUAAAUUGUUUGUGCCUGGAAAUGCAGGGAGGGCAAUAGCUUUGUAAAUUGGUUUACAUUUUUCUCCUUGAAUUUUUCUAGGGUCCUAGUGCUUCCGCAACAGAGGAUUGAGCAUCA
B2: ENSG00000107863:be:win_3601|CDS|ENSG00000107863|bound_else_gene|NA|bound_elsewhere_windowed (ssRNA)
RNA: GGGAGUUCUACAGUCCGACGAUCAAGGGAAUGGCUGAUAUUGAUAUACAAGAUGAUAAAUGGCGAGAUUUGAAUGUGAUAAGCAGUUUACUAAAAUCCUUCUUCAGAAAACUCCCUGAGCCUCUCUUCACAAAUGAUAAAUAUCAACAGAGGAUUGAGCAUCA
B3: chr6:52502144:52502313:-|3pUTR|ENSG00000065308|msi1|total|mutant (ssRNA)
RNA: GGGAGUUCUACAGUCCGACGAUCUCAGCCAUUCACAAGCAUUCAAAACCAAACCAAACAGCAGUUCAUAUACCUGCCUGAGACCGGCUGGUCCUCACCUCCAGAGCCAGCCAGCCCCGUCAGGGGCCAAACUUACUACCUUGACAACAGAGGAUUGAGCAUCA
B4: chr10:119917856:119917957:+|CDS|ENSG00000107651|unk|total|mutant (ssRNA)
RNA: GGGAGUUCUACAGUCCGACGAUCUAAGAAAAUCACUUUGCCAAGUAUUGGUCGAUUUCGUCACUUUACCAAUGAAACUUUGCCCGAUAUUUUAUUUUAUAACAGCCCCACCUACUGUCAGACAAUUGUGGAAAAAGCCGGAAUCAACAGAGGAUUGAGCAUCA
B5: chr12:104760787:104760888:+|3pUTR|ENSG00000171310|unk|total|mutant (ssRNA)
RNA: GGGAGUUCUACAGUCCGACGAUCUUCUUUUCUAAUGGCAUUGAAACUUUAAAAAAAAUGGAUUCAACUGUUUUUGCAGAAUGCCGAAAGUAUUCUGUGUCCUUGGUUAAAGAAAUCCACUUGUGAAGUGUGCCUGGAAAAUGACAACAGAGGAUUGAGCAUCA
B6: ENSG00000064393:stop:overlap|stop_codon|ENSG00000064393|stop_codon|NA|stop_codon (ssRNA)
RNA: GGGAGUUCUACAGUCCGACGAUCUCUCCCUGGAGAGUGGUUUUCCUGCUUUUCUGCUGCUAGAAAUGUUGCUGUAUGGGAGCUAGUACAAUAGAAAGUGCCCAGUGACUGCAGGCGACCCUUACCGAGGAUUUUAUUCAAGUACAACAGAGGAUUGAGCAUCA
B7: chr12:909583:909684:+|3pUTR|ENSG00000060237|unk|FALSE|bound_elsewhere (ssRNA)
RNA: GGGAGUUCUACAGUCCGACGAUCUAGCUCUGUCCUUUACUUAUUGAGACACUUUAACUUUUUCCUUUGUAUUUCCAUUGUAUUAGAUAAAUAAAUGUGAAUGUAAAAUUGUAUAAAUUACUGUACUUGAAUACUUCUGUUUCCCAACAGAGGAUUGAGCAUCA
B8: ENSG00000198856:stop:overlap|stop_codon|ENSG00000198856|stop_codon|NA|stop_codon (ssRNA)
RNA: GGGAGUUCUACAGUCCGACGAUCUGAGUUUUUUCAUGGCUAGAGUAUUCAUGAGAAUGAAACUGCCGGGCUAUCUGAUGGGUUAGAGUGCCUUUGAGAAGAAAUCAGUGGAUACUGGAUUUGCUCCUGUCAAUGAAGUUUUAACAACAGAGGAUUGAGCAUCA
B9: chr12:98549999:98550103:+|3pUTR|ENSG00000120802|unk|total|mutant (ssRNA)
RNA: GGGAGUUCUACAGUCCGACGAUCUGUUUCCCAUACUGUUUUCAGCCUUUUGUUUAUAAUCCGAAAUUGUGAGAAGCUUCAUUCCGUGUUUAAAAAUGUGGGGAGAUAAAUCAGACUUAACAUGUAUGUAAGAUCAAUUCACUUCAACAGAGGAUUGAGCAUCA
B10: chr8:100287602:100287712:-|CDS|ENSG00000034677|unk|FALSE|unique (ssRNA)
RNA: GGGAGUUCUACAGUCCGACGAUCUGUGUGGAUUGCUUACGACAAUAUUUAAGGAUAGAAAUCUCUGAAAGCAGAGUUAAUAUUAGUUGCCCAGAAUGUACUGAACGGUUUAAUCCCCAUGAUAUUCGCUUGAUAUUAAGUGAUCAACAGAGGAUUGAGCAUCA
B11: chr1:150220393:150220494:-|3pUTR|ENSG00000143401|msi1_unk|total|mutant (ssRNA)
RNA: GGGAGUUCUACAGUCCGACGAUCAUUGUAUGCCGAGAAAAAUUUUCAUUGACUCCCAUUGUGGAAUUCCCCCGCAAUUUAUUCCGACUUAAUUUUUUAAAUUCAAGCUUACUGUAUCCGUCAUUUUCCGCCCAUAAUUAAAACCAACAGAGGAUUGAGCAUCA
B12: chr12:98549999:98550103:+|3pUTR|ENSG00000120802|unk|FALSE|unique (ssRNA)
RNA: B9 RNA with C60U, C61A, C83U, C84A
B13: chr12:104760787:104760888:+|3pUTR|ENSG00000171310|unk|FALSE|unique (ssRNA)
RNA: B5 RNA with C83U, C84A
B14: chr8:100287602:100287712:-|CDS|ENSG00000034677|unk|total|mutant (ssRNA)
RNA: B10 RNA with U55C, A56C, U83C, A84C
B15: chr1:150220393:150220494:-|3pUTR|ENSG00000143401|msi1_unk|FALSE|overlapping (ssRNA)
RNA: B11 RNA with C32U, C33A, C71U, C72A, C83U, C84A, C117U, C118A, C127U, C128A
B16: chr2:167954955:167954998:-|3pUTR|ENSG00000198648|msi1_unk|FALSE|overlapping (ssRNA)
RNA: GGGAGUUCUACAGUCCGACGAUCGUUGUAUUUAGAAAUUAAUAUACUUAUAAAAUUAAGAUUUAUUAGCCAAACUUGAAUUCUAGUUUUAAAACUGACUGUGAAUUUUAUUUUUCAUAUAUUUAUGCAUUACACACCUUAGCUCAACAGAGGAUUGAGCAUCA
B17: ENSG00000087460:stop:overlap|stop_codon|ENSG00000087460|stop_codon|NA|stop_codon (ssRNA)
RNA: GGGAGUUCUACAGUCCGACGAUCGAGGCGCCUUCGGCUCGGGCCAUGGCGCCCGGCGCCGGGGGCGCGAGGAGCGGCUCAUCUAGUCAGACCCCCCACCCCGCCACCGCCACCAGACACCACCAUCGCUGUGUAGUGUGCUGGCAACAGAGGAUUGAGCAUCA
B18: chr1:45693489:45693605:+|CDS|ENSG00000159596|unk|FALSE|unique (ssRNA)
RNA: GGGAGUUCUACAGUCCGACGAUCAAUCCCCUUCGUUGCUCCACCACUGGUCAUGCUGAUGACAAAAACUUAUAUUCCCAUAUUAGCUUUUACUCAGAUGGCUUAUGGAGCCAGUUUCCUAUCUUUCUUGGGUGGGAUCAGAUGCAACAGAGGAUUGAGCAUCA
B19: chr1:17067390:17067767:-|3pUTR|ENSG00000117115|msi1|total|mutant (ssRNA)
RNA: GGGAGUUCUACAGUCCGACGAUCCCCAACAUGCAAAGCCCACAUUUAAAGGCCAGCCUCUGCCCCUUCAGUGAUGCGCUCUUCCGAAAUGCCAGUCCACUAUAUUCAGAAAUCCGCAGGGCACAAAACUUCCAGCAAGUCACUCAACAGAGGAUUGAGCAUCA
B20: chr10:32033860:32033975:-|CDS|ENSG00000170759|unk|total|mutant (ssRNA)
RNA: GGGAGUUCUACAGUCCGACGAUCCACAGUGGAUAAAGAUAUUACUCUUACCAAUGAUAAACCAGCAACCGCAAUUGGAGUUACCGGAAAUUUUACUGAUGCUGAAAGAAGAAAGUGUGAAGAAGAAAUUGCUAAAUUAUACAACAACAGAGGAUUGAGCAUCA
B21: chr5:171862525:171862626:-|3pUTR|ENSG00000072803|msi1|total|mutant (ssRNA)
RNA: GGGAGUUCUACAGUCCGACGAUCGACAGUGCAUGGAAAGGACGUUGGCAUCCAAUUGGCACUCCUUCUCCCUUAUUCAAUAUCCGGUUUGAUUUGCCCUUCGCCAUUGUUUCCAAAGAUCAAGGAAUGUCAAUAACAUUUUAACAACAGAGGAUUGAGCAUCA
B22: ENSG00000124766:be:win_751|CDS|ENSG00000124766|bound_else_gene|NA|bound_elsewhere_windowed (ssRNA)
RNA: GGGAGUUCUACAGUCCGACGAUCGGCGCCGCCGCCGACCACCACUCGCUGUACAAGGCGCGGACUCCCAGCGCCUCGGCCUCCGCCUCCUCGGCAGCCUCGGCCUCCGCAGCGCUCGCGGCCCCGGGCAAGCACCUGGCGGAGCAACAGAGGAUUGAGCAUCA

We go through 22 molecules from paper PMC12136788.

Positions count from the first letter of the chain named. In all, about 5,800 sequences were measured (“enrichment r”: median about 0.54, highest 2% from about 16 on). Only a selection was taken, and the highest values are over-represented in it overall.

Sequence of MSI1 full-length (Q61474 whole entry): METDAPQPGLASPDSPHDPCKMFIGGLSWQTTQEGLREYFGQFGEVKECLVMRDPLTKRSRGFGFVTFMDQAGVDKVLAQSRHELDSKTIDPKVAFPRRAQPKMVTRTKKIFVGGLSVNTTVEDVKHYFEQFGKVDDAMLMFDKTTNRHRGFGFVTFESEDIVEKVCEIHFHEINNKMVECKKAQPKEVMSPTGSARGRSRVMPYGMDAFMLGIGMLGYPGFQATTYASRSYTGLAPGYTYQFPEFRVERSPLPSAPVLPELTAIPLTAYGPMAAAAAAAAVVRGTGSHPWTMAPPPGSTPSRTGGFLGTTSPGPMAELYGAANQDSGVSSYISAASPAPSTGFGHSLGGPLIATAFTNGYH

The assay concerns the target MSI1 full-length (mouse, UniProt Q61474 1-362). Briefly: nsRBNS (natural sequence RNA bind-n-seq); RBNS binding buffer (assumed for nsRBNS): 25 mM Tris pH 7.5, 150 mM KCl, 3 mM MgCl2, 0.01% Triton X-100, 500 ug/ml BSA, 20 U/ml SUPERase-In, 4 C; UNK is unkempt and MSI1 is Musashi-1; names of the RNAs are library labels; protein concentration not given here; high values mean tight binding.
For the molecule B1, the binding signal came to 1.14 enrichment R.

Turning to B2, the binding signal amounted to 0.64 enrichment R.

As for B3, the binding signal was determined as 0.877 enrichment R.

Consider B4, for which the binding signal was determined as 0.52 enrichment R.

B5: the binding signal came to 0.231 enrichment R.

Regarding B6, the binding signal was 0.605 enrichment R.

In turn, B7 had a binding signal of 13.1 enrichment R.

Molecule B8 returned a binding signal of 16.4 enrichment R.

Regarding B9, the binding signal came out at 0.426 enrichment R.

B10 gave a binding signal of 22.4 enrichment R.

With B11, the binding signal was 2.27 enrichment R.

With B12, the binding signal was found to be 27.3 enrichment R.

In the case of B13, the binding signal stood at 0.433 enrichment R.

As to B14, the binding signal was determined as 0.307 enrichment R.

The molecule B15 yielded a binding signal of 61.8 enrichment R.

In the case of B16, the binding signal was 9.9 enrichment R.

As to B17, the binding signal was 0.204 enrichment R.

Molecule B18 registered a binding signal of 0.499 enrichment R.

B19 displayed a binding signal of 0.72 enrichment R.

Molecule B20 registered a binding signal of 0.675 enrichment R.

On to B21, for which the binding signal was determined as 0.579 enrichment R.

As for B22, the binding signal stood at 0.389 enrichment R.
